Lassa entry inh: blocks Lassa virus binding to or entry into cells; AID 540256; Potency, µM (titrated, usually from 37.9 µM), most hits filed as inhibitors; Lassa virus pseudotype entry inhibition, cell reporter; 1.2% of 300,000 active; calls by dose curve; tested in HEK293 cells; note: nearly all actives have a fitted effect of over 50% in size
Marburg entry inh: inhibitors of Marburg virus binding or cell entry; Marburg virus pseudotyped entry inhibition, cell reporter; 1.8% of 300,000 active; Potency, µM (top dose mostly 37.8 µM), actives largely listed as inhibitors; calls by dose curve; tested in HEK293 cells
HCV inhibitor: blocks hepatitis C virus | 3.4% of 340,000 active | Huh7.5.1 HCVcc-Cre infection, luciferase reporter, 44 h | Potency, µM (titrated, usually from 41.8 µM), actives largely listed as inhibitors
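Reporter virus HCVcc-Cre (~0.5 moi) infects cells exposed to compound; seeding density 1,000 cells/well with 4 h settling beforehand. Luminescence, 15 sec read, taken 44 h post-infection following a 15 min RT substrate incubation.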
FMDV antiviral: blocks foot and mouth disease virus. FMDV antiviral cell-based qHTS. Potency, µM (titrated, usually from 57.9 µM), actives largely listed as inhibitors. 1.2% of 410,000 active. AID 1159524; calls by dose curve; tested in HEK293T cells; note: read-out not given here; nearly all actives have a fitted effect of over 45% in size
RE007 growth inh: less growth of the S. pombe RE007 Vpr strain | S. pombe RE007 Vpr strain, BacTiter-Glo ATP luminescence, 24 h | Potency, µM (doses to about 92.2 µM), actives largely listed as inhibitors | 0.21% of 360,000 active; active = well fitted falling curve with a large enough effect; inconclusive = small, poorly fitted or top-dose-only effect; inactive = no such curve, though single readings can be large or run the other way; note: nearly all actives have a fitted effect of over 50% in size
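Fission yeast strain RE007, carrying one chromosomally integrated HIV-1 vpr copy, was seeded at OD 0.01 in PMG+AL medium with 23 nL pinned compound. After 24 h at 30 °C and 99% humidity, viability was read by BacTiter-Glo luminescence.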
Sm TGR block: blocks Schistosoma mansoni thioredoxin glutathione reductase; Q962Y6; purified TGR, DTNB reduction, TNB absorbance 405 nm; Potency, µM (top dose mostly 114 µM), most hits filed as inhibitors; 3% of 360,000 active; AID 485364; note: nearly all actives have a fitted effect of over 60% in size
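Kinetic colorimetric format: TGR-catalysed, NADPH-driven DTNB reduction monitored via TNB absorbance. Enzyme dispensed at 20 nM; compound exposure 15 min at room temperature before reaction start.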
Large screens that a line does not name were inactive. Rows were chosen to be rich in hits. Some 7.2% of all compounds tested hit in one or more screens of this group. Unless noted, calls come from the whole dose curve; as a rule, active = well fitted curve in the direction sought with a large enough effect; inconclusive = small, poorly fitted or top-dose-only effect, or another doubt; inactive = no such curve, though single readings can be large; an effect the other way counts as inactive or inconclusive.

Cc1cccc(-c2nnn3c2nc(NCc2ccc4c(c2)OCO4)c2ccccc23)c1	none (no result: HCV inhibitor, RE007 growth inh)
CN(Cc1cnccn1)C(=O)CC1C(=O)NCCN1CC(c1ccccc1)c1ccccc1 (stereo unspecified)	Sm TGR block 45µM
Cc1cccc(N2C(=O)CS(=O)(=O)C23C(=O)N(Cc2c(F)cccc2Cl)c2ccccc23)c1 (stereo unspecified)	FMDV antiviral inconclusive (no result: Marburg entry inh, HCV inhibitor, RE007 growth inh)
CCn1c(=O)c(C(=O)Nc2ncccc2C)c(O)c2ccccc21	Marburg entry inh inconclusive, HCV inhibitor 10µM, RE007 growth inh inconclusive (no result: Sm TGR block)
COCCNC(=S)Nc1ccc2nc(N3CCOCC3)cc(C)c2c1	HCV inhibitor inconclusive, Sm TGR block 45µM (no result: Lassa entry inh, Marburg entry inh)
Cc1ccc(NC(=O)c2ccc(N3CCOCC3)c([N+](=O)[O-])c2)cc1S(=O)(=O)N1CCOCC1	Marburg entry inh inconclusive, HCV inhibitor 3.5µM, FMDV antiviral 13µM
CCCCn1c(CN2CCN(c3ccccc3)CC2)nc2c1c(=O)n(C)c(=O)n2C	HCV inhibitor 7.1µM (no result: Lassa entry inh, Marburg entry inh)
CCCCN(C(=O)C1CCCC1)c1c(N)n(CC(C)C)c(=O)[nH]c1=O	Sm TGR block 32µM (no result: Lassa entry inh, Marburg entry inh)
COc1ccc(-c2nc3c(c(SCC(=O)N4CCCCC4)n2)Cc2c(CO)cnc(C)c2O3)cc1	none (no result: Marburg entry inh, HCV inhibitor, RE007 growth inh)
CCCCn1c(SCC(=O)N2c3ccccc3Sc3ccccc32)nc2c1c(=O)n(C)c(=O)n2C	Lassa entry inh inconclusive, Marburg entry inh 11µM, HCV inhibitor inconclusive, FMDV antiviral inconclusive, Sm TGR block inconclusive
Cc1nc([N+](=O)[O-])c(Br)n1CC(=O)c1cccc([N+](=O)[O-])c1	Marburg entry inh inconclusive, FMDV antiviral 32µM, Sm TGR block 2µM
COc1ccc(-c2cc(=O)c3c(O)c(OC)c(OC)c(OC)c3o2)cc1OC	none (no result: Lassa entry inh, Marburg entry inh, HCV inhibitor, RE007 growth inh, Sm TGR block)
COc1ccc(-c2noc(-c3nnn(-c4ccc(C)cc4C)c3C)n2)cc1	none (no result: Marburg entry inh, HCV inhibitor, RE007 growth inh)
COC(=O)C[C@H]1C[C@@H]2c3cc(NC(=O)NC4CCCC4)ccc3O[C@@H]2[C@@H](CO)O1	none (no result: Lassa entry inh, Marburg entry inh, HCV inhibitor, Sm TGR block)
COc1ccc(N2CCN(c3oc(-c4ccc(OC)c(OC)c4)nc3C#N)CC2)cc1	FMDV antiviral inconclusive
O=C1CN=C(c2cccc(Br)c2)c2cc(Br)ccc2N1	Lassa entry inh inconclusive, Marburg entry inh 7.9µM
O=C(COC(=O)c1cc(S(=O)(=O)N2CCOCC2)ccc1Cl)Nc1ccc(Cl)cn1	none (no result: Lassa entry inh, Marburg entry inh, HCV inhibitor, Sm TGR block)
CCOC(=O)C1=CC(=C2C(=O)N(CC)C(=S)N(CC)C2=O)c2ccccc2O1	Sm TGR block 25µM
Cc1ccc(CN2CCNC(=O)C2CC(=O)N(C)Cc2cnccn2)cc1 (stereo unspecified)	Sm TGR block inconclusive (no result: Lassa entry inh, Marburg entry inh)
CCn1c(=N)n(CC(=O)c2cccc([N+](=O)[O-])c2)c2ccccc21	Marburg entry inh inconclusive, HCV inhibitor inconclusive
Cc1cc(C(=O)NNc2ccc(C)c(C)c2)no1	Sm TGR block 50µM (no result: Lassa entry inh, Marburg entry inh)
Cc1ccc2nc(SCC(=O)NCC3Cc4cccc(-c5nc(C)cnc5C)c4O3)[nH]c2c1 (stereo unspecified)	none (no result: Lassa entry inh, Marburg entry inh, HCV inhibitor, RE007 growth inh, Sm TGR block)
Cc1cccc(C)c1OCC(=O)Nc1nc(-c2ccc(Br)cc2)ns1	none (no result: HCV inhibitor, RE007 growth inh)
CC(C)CCN(Cc1ccco1)C(=O)c1cc2c(Cl)nc3ccccc3c2s1	none (no result: HCV inhibitor, RE007 growth inh)
COc1ccc(S(=O)(=O)NCCS(=O)(=O)N2CCN(c3ccccc3)CC2)cc1OC	none (no result: Marburg entry inh, HCV inhibitor, RE007 growth inh)
Cc1ccc(S(=O)(=O)Nc2cc(Cl)c(O)cc2C)cc1	Marburg entry inh inconclusive, HCV inhibitor inconclusive, Sm TGR block 50µM
CCOc1ccc(N/C(=C(/C(Cl)=C(Cl)Cl)[N+](=O)[O-])n2cncn2)cc1	Sm TGR block 11µM (no result: Lassa entry inh, HCV inhibitor, FMDV antiviral, RE007 growth inh)
CC(C)CC(C(=O)NCc1ccc(F)cc1)N1Cc2ccccc2C1=O (stereo unspecified)	none (no result: Marburg entry inh, HCV inhibitor, RE007 growth inh)
O=[N+]([O-])c1ccc(O)c(C2CCCCC2)c1	Lassa entry inh inconclusive, Marburg entry inh inconclusive, HCV inhibitor inconclusive, FMDV antiviral inconclusive (no result: Sm TGR block)
CCCCN1C(=O)C(CC(=O)NC2CCCCC2)CC(C(=O)N2CCOCC2)=C1C (stereo unspecified)	none (no result: Lassa entry inh, Marburg entry inh, HCV inhibitor, Sm TGR block)
COc1ccc(C2=NC(c3ccncc3)=Nc3ccc(OC)cc3N2)cc1	Marburg entry inh inconclusive (no result: HCV inhibitor, RE007 growth inh)
O=C(NCc1ccc(Cl)cc1)c1cnc(N2CCOCC2)c2ccccc12	none (no result: Marburg entry inh, HCV inhibitor, RE007 growth inh)
Fc1ccccc1C1CC(c2ccco2)=Nc2ccccc2S1 (stereo unspecified)	RE007 growth inh 25.1µM, Sm TGR block 8.91µM (no result: Lassa entry inh, Marburg entry inh)
CCOC(=O)COc1ccc(Br)cc1/C=C/c1[nH]c(=O)[nH]c(=O)c1[N+](=O)[O-]	Lassa entry inh inconclusive, Marburg entry inh inconclusive, FMDV antiviral 28.2µM, Sm TGR block inconclusive
Cc1nc2cccnc2n1-c1cccc(C(=O)NCc2cccc(Cl)c2)c1	FMDV antiviral inconclusive (no result: Marburg entry inh, HCV inhibitor, RE007 growth inh)

High-throughput results (PubChem)
